ELG1 repair inh – ELG1-dependent DNA repair inhibition; HEK293T ELG1-luciferase reporter, luminescence, 16 h; DNA damage induced by 5-fluorouridine; Potency, µM (top dose mostly 46.1 µM), inactives show at the top dose activity change, negative = inhibition, most hits filed as inhibitors; actives 2.3% (n = 330,000); also: % is scaled to controls: 0 for no effect and ±100 for the full control effect; nearly all actives have a fitted effect of over 55% in size
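DMSO vehicle served as the neutral condition. Each well held 2,000 cells given 5-fluorouridine plus compound; after 16 hr at 37 °C/5% CO2, ONE-Glo was added and luciferase measured 30 min later.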
FLuc counter – firefly luciferase modulation, counter-screen for miR-21 project; purified FLuc, Km substrates, luminescence inhibition; Potency, µM (titrated, usually from 57.5 µM), without a hit: at the highest dose activity change, negative = inhibition, hits mostly inhibitors; actives 6.9% (n = 360,000);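 also: plate controls were vehicle for no effect and reference inhibitor for full effect; nearly all actives have a fitted effect of over 55% in size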
Target sequence (P08659 whole entry, looked up): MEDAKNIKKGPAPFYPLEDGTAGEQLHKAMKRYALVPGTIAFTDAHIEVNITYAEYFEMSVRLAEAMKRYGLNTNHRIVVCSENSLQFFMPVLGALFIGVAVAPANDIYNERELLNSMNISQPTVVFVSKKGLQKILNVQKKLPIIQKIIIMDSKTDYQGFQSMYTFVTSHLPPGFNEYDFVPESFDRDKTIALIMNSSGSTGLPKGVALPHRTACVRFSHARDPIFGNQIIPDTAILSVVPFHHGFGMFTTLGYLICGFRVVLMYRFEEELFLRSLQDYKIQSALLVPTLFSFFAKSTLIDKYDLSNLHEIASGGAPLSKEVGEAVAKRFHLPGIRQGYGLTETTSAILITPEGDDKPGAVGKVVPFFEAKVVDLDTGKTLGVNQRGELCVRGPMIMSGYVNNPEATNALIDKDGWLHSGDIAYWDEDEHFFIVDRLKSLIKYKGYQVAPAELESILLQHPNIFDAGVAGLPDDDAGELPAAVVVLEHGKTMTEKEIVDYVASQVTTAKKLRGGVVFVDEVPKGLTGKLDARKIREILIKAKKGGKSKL
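Purified P. pyralis luciferase, 10 nM final, with Km-level 10 uM D-luciferin and 10 uM ATP in 50 mM Tris acetate pH 7.5, 10 mM Mg acetate, 0.01% Tween-20, 0.05% BSA; 6-point qHTS titration about 60 µM downward; luminescence read.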
Rab9 promoter act – activators of Rab9 promoter; Huh7 Rab9 promoter-luciferase reporter, luminescence, 24 h; actives 2.8% (n = 320,000); Potency, µM (top dose mostly 9.22 µM), without a hit: top-dose activation, negative = inhibition, actives largely listed as activators; also: % of control where 0% means no effect; nearly all actives have a fitted effect of over 60% in size
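Using Huh7 cells stably transfected with Rab9 promoter–luciferase, compounds were incubated 24 h at 37 °C, 5% CO2; luciferase luminescence was read 10 min after reagent addition.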
NPC1 prom act – NPC1 promoter activation; Huh7 NPC1 promoter luciferase reporter, 24 h; Potency, µM (series often up to 9.22 µM), without a hit: at the highest dose activation, usual class: activators; actives 2.4% (n = 320,000); AID 485313; also: % of control where 0% means no effect; nearly all actives have a fitted effect of over 60% in size
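Huh7 cells stably carrying NPC1 promoter–luciferase, plated in Opti-MEM with 10% FBS for 2 h, were exposed to compound in DMSO for 24 h at 37 °C; luciferase reagent was added for 10 min and luminescence read.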
SMN2 splice up – SMN2 splice variant enhancement; HEK293 SMN2-luciferase splicing reporter, luminescence, 30-36 h; Potency, µM (highest dose often 46.1 µM), for the others: top-dose activity change, positive = activation, actives largely listed as activators; actives 2.8% (n = 210,000); also: % of control where 0% means no effect; nearly all actives have a fitted effect of over 55% in size
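qHTS luciferase splicing reporter: luminescence rises when SMN2 exon 7 is included in transfected HEK293 cells. Compound exposure lasted 30-36 h at 37C, with 4.5 mM final sodium butyrate as control, followed by a ONE-Glo read.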
ELG1 genotox – induces genotoxicity in HEK293T cells with luciferase-tagged ELG1 | HEK293T ELG1-luciferase reporter, luminescence, 16 h | Potency, µM (top dose mostly 46 µM), for inactives: at the highest dose activity change, positive = activation, actives largely listed as activators | actives 1.3% (n = 330,000); also: % of control where 0% means no effect; nearly all actives have a fitted effect of over 60% in size
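Genotoxicity was scored as increased ELG1-luciferase reporter signal, measured by ONE-Glo luminescence (30 min, room temperature). Compound or vehicle exposure of the HEK293T reporter cells lasted 16 hr at 37°C.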
The depositor's hits bear a star; ? = inconclusive; · = not tested or not shown; [ ] = dose if it differs, or a comment. A selection: hits, their analogues and other compounds. The true share with any hit is near 9.2%. Calls follow the shape of the dose curve; as a rule, active = well fitted curve in the direction sought with a large enough effect; inconclusive = small, poorly fitted or top-dose-only effect, or another doubt; inactive = no such curve, though single readings can be large; an effect the other way counts as inactive or inconclusive. Potency is read from the fitted curve at half-maximal effect.

SMILES	ELG1 repair inh	FLuc counter	Rab9 promoter act	NPC1 prom act	SMN2 splice up	ELG1 genotox
C/C(=N\NC(=O)COc1ccc(C(C)(C)C)cc1)c1ccc(N2CCOCC2)cc1	1%	?	-4%	-6%	-51%	0%
Cc1onc(-c2ccccc2)c1C(=O)N/N=C/C(Br)=C/c1ccccc1	-23%	-4%	-4%	2%	-59%	?
CC(=O)c1c(C)[nH]c(C(=O)Nc2cccc(S(=O)(=O)N3CCOCC3)c2)c1C	?	-3%	1%	-2%	8.9µM*	?
CCN1CCN(c2cc(C)c3cc(NC(=O)c4ccc5c(c4)OCO5)ccc3n2)CC1	?	?	-5%	-4%	9%	0%
CCN1CCN(c2ccc(NC(=O)c3ccc4c(c3)OCCO4)cc2C)CC1	?	6.7µM*	1.6µM*	2.8µM*	·	?
CCOC(=O)C1CCN(S(=O)(=O)c2ccc3c(c2)CC(=O)N3C)CC1	-15%	1%	-3%	0%	·	-4%
Cc1ccc(NC(=O)CCNC(=O)Cn2ccc3ccccc3c2=O)cc1F	26%	17µM*	?	29%	·	?
Cc1ccn2cc(C34CC5CC(CC(C5)C3)C4)nc2c1	?	6.7µM*	0%	-1%	13%	-3%
CC(=O)O[C@@H](C)C#C[Si](C)(C)c1ccccc1	·	·	·	·	13%	·
CCOC(=O)Cn1c(=O)c2c(nc3n2CCN3c2ccc(CC)cc2)n(C)c1=O	·	13µM*	·	·	·	·
Cn1cccc1C(=O)NCC1COc2ccccc2O1 (centres undefined)	?	2%	3.2µM*	?	·	16%
Cc1cc(NC(=O)c2cccs2)ncc1NC(=O)c1cccc(F)c1	?	19µM*	3.2µM*	27%	?	?
Cc1ccc(-n2c(C)cc(/C=N/NC(=O)c3ccncc3)c2C)cc1	2%	5.4µM*	4%	1%	-27%	?
Cc1cc(NC(=O)c2ccccc2F)ncc1NC(=O)c1cccs1	?	?	29%	16%	?	13%
CCOc1ccc(-c2cc(C(=O)N3CCN(S(=O)(=O)c4cc(Cl)ccc4OC)CC3)[nH]n2)cc1	·	-19%	·	·	·	·
COc1ccc(N(C)S(=O)(=O)c2cccc(C(=O)Nc3ccc(OC)nc3)c2)cc1	18µM*	-1%	-5%	1%	-19%	-8%
CCOC(=O)c1ccc(NC(=O)C2CCCN(S(=O)(=O)c3ccc(F)cc3)C2)cc1 (centres undefined)	16µM*	2%	0%	-3%	-25%	-37%
O=C(CCNC(=O)C1CCN(S(=O)(=O)c2ccc(F)cc2)CC1)NCc1ccc(Cl)cc1	?	4%	-2%	-2%	·	-6%
CCOC(=O)C1CSC(Cc2ccc(OCc3ccc([N+](=O)[O-])cc3)cc2)N1 (centres undefined)	·	·	·	·	13µM*	·
O=[N+]([O-])c1ccc2ncccc2c1CCc1c([N+](=O)[O-])ccc2ncccc12	·	·	·	·	5%[9.22 µM]	·
CC(=O)Nc1cc2ccccc2oc1=O	13%	4%	-11%	0%	-6%	-6%
COC(=O)c1ccccc1Oc1ccc(NC(=O)c2ccco2)cc1	24%	?	1%	13%	·	4%
COc1cc(C2C(=O)c3ccccc3C2=O)ccc1O	?	24µM*	0%	0%	·	8%
Cc1ccc2cc(/C=N/NC(=O)c3ccc(F)cc3)c(Cl)nc2c1	13%	-2%	0%	-3%	-22%	?
COC(=O)c1c(C)[nH]c(C(=O)/C=C/c2ccccc2Cl)c1C	?	?	?	2µM*	·	18%
O=C(Nc1ccc(Cl)c(S(=O)(=O)N2CCOCC2)c1)c1ccc(OCC2CCCO2)cc1 (centres undefined)	2.9µM*	-18%	-44%	-34%	-58%	-20%
Cc1nc(C(C)N(C)Cc2nc(-c3ccc4c(c3)OCO4)no2)c(C)s1 (centres undefined)	10%	?	?	14%	·	-1%
CN(CCOc1ccccc1)CC(=O)Nc1ccc(Cl)cc1[N+](=O)[O-]	4%	-5%	-2%	0%	2%	3%
